Only some compounds are listed: those with a hit (about 4.7% of all), similar ones and a draw of the others.
PABP FP inh: PABP-poly(A) binding inhibition | PABP-poly(A) RNA binding, fluorescence polarization | inhibition, % at 35 µM | P11940 | hit rate 1% among 290,000;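 further: calls also rest on retests at 20 µM and on dose response follow-up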
Target sequence (P11940 whole entry, looked up): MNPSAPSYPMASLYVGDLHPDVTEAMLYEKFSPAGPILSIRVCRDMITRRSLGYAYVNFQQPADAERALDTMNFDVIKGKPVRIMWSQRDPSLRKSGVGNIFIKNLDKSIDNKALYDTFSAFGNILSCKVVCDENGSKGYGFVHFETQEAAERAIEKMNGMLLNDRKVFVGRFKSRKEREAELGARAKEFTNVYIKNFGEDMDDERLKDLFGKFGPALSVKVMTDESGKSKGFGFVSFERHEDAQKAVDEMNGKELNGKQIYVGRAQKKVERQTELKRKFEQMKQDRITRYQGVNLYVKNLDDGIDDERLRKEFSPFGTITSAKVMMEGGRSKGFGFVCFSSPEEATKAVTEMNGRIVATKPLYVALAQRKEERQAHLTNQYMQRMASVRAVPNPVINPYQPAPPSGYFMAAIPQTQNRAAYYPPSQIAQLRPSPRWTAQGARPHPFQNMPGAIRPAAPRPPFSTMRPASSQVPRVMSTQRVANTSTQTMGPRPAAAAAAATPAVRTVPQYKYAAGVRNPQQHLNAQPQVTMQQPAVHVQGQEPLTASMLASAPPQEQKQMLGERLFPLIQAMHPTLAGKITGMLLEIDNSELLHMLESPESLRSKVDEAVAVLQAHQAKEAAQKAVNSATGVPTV
ALR inh: human ALR oxidase inhibition via reduced H2O2; purified ALR, DTT oxidation, H2O2 HRP-luminol luminescence; inhibition, % (no concentration beside the values); hit rate 3.8% among 290,000; AID 485317;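 active means mean replicate inhibition above about 79%, with every replicate also reaching it, limit read from the data; inconclusive means only one of the two criteria met; inactive means mean below limit and not every replicate reaching it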
Efflux pump mplx: blocks antifungal efflux pumps in multiplex yeast assay; S. cerevisiae Candida pump triplex, Nile Red efflux; inhibition, % at 10 µM; hit rate 0.44% among 330,000;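 active means plate passing quality check with inhibition over a set limit, or well fluorescence over plate mean plus 4 SD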;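 further: Nile Red retained in pooled yeast measured as flow cytometry median fluorescence; higher means more Nile Red kept so more efflux inhibition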
eIF4H FP inh: inhibitors of RNA binding by human eIF4H. inhibition, % at 35 µM. hit rate 0.94% among 290,000. AID 2012. Q15056. eIF4H fluorescence polarization binding assay;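 further: calls also rest on retests at 20 µM and on dose response follow-up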
MLLE-PAM2 inh: blocks PAM2 peptide binding to the PABP1 MLLE domain; P11940; GST-MLLE / FITC-PAM2 fluorescence polarization; inhibition, % at 20 µM; hit rate 0.36% among 360,000; in the data active means inhibition above about 35%, passing the limit was not always enough
SUMO HTRF inh: SUMOylation inhibition; AID 2006; inhibition, % at 35 µM; hit rate 0.36% among 290,000; HTRF SUMOylation assay, SAE1/SAE2 + UBC9, in vitro; P63279; in the data active means inhibition above about 50%, passing the limit was not always enough; inconclusive means no clear call, values can overlap the other calls
Large screens that a line does not name were inactive. Unless noted, how the calls were made is not given here.

CCOC(=O)N1CCN(C(=O)COc2ccc3c(c2)C(=O)CC(C)(C)O3)CC1	PABP FP inh 79, eIF4H FP inh inconclusive
CC(NC(=O)Nc1ccc(O)cc1)(C(F)(F)F)C(F)(F)F	ALR inh 98
CC(C)C1NC2(C(=O)c3ccccc3C2=O)C2C(=O)N(c3ccc(F)cc3)C(=O)C12 (stereo unspecified)	PABP FP inh 39, eIF4H FP inh 51
CC(=O)N1CCN(CC(=O)Nc2ccc(Cl)c(S(=O)(=O)N(C)C)c2)CC1	none
COc1cc(C2CC(=O)Oc3cc(C)c(Br)c(C)c32)cc(OC)c1OC (stereo unspecified)	none (no result: PABP FP inh, ALR inh, eIF4H FP inh, SUMO HTRF inh)
c1coc(C2=Nc3cccc4cccc(c34)N2)c1	eIF4H FP inh inconclusive, SUMO HTRF inh 94 (no result: ALR inh)
CN1c2ccccc2C(O)=C(C(=S)Nc2ccc(F)c(Cl)c2)S1(=O)=O	ALR inh 96.5, MLLE-PAM2 inh 47.7
NS(=O)(=O)c1ccc(N/N=C/C=C/c2ccccc2[N+](=O)[O-])cc1	none
CCC(CO)n1c(SCc2cc(=O)oc3cc(C)ccc23)nc2ccccc2c1=O (stereo unspecified)	ALR inh 99
COc1cccc(CC(=O)OCC(=O)NNC(=O)c2ccc(Br)cc2)c1	none (no result: PABP FP inh, eIF4H FP inh, SUMO HTRF inh)
S=C(N/N=C/c1ccco1)NC1CC2CCC1C2 (stereo unspecified)	ALR inh 97.9
Fc1ccc(Nc2c3c(nc4ccccc24)CCC3)cc1	ALR inh 95
O=C(Nc1ccc(Br)cc1)c1ccc(N2C(=O)C3CC=C(Cl)CC3C2=O)cc1 (stereo unspecified)	SUMO HTRF inh 53
CC(C)Cc1cc(C(=O)Nc2c(F)cc(F)cc2Br)no1	eIF4H FP inh 61 (no result: ALR inh)
CN(C)S(=O)(=O)c1cccc(NC(=O)CSc2nc3c(cc2C#N)C(=O)CC(C)(C)C3)c1	ALR inh 98
CCOC(=O)C(=NC(C)CC)NNc1ccc(Br)cc1 (stereo unspecified)	ALR inh 98.9
COCc1cc(=O)n2[nH]cc(-c3ccsc3)c2n1	ALR inh 99
CN1CCN(C(=O)c2cccc(S(=O)(=O)N3CCCC3)c2)CC1	none (no result: PABP FP inh, ALR inh, eIF4H FP inh, SUMO HTRF inh)
Cc1ccc(CNC(=O)CSc2nc3ccsc3c(=O)n2Cc2ccccn2)cc1	none
CN1c2ccccc2C(O)=C(C(=O)Nc2ccccc2)S1(=O)=O	none
CC(C)(C)C(=O)N1CCN(c2ccc3c(c2)C2CC3CCN2C(=O)OCc2ccccc2)CC1 (stereo unspecified)	none (no result: PABP FP inh, ALR inh, Efflux pump mplx, eIF4H FP inh, SUMO HTRF inh)
O=C1NN(c2ccccc2)C(=O)C1=Cc1ccccc1O	none (no result: PABP FP inh, ALR inh, Efflux pump mplx, eIF4H FP inh, SUMO HTRF inh)
CC[C@@]1(O)C(=O)OCc2c1cc1n(c2=O)Cc2cc3c(N)cccc3nc2-1	PABP FP inh 29, eIF4H FP inh 92, SUMO HTRF inh 95
CN(CCO)c1ccc(C(C(=O)c2ccccc2)c2ccc(N(C)CCO)cc2)cc1	ALR inh 91 (no result: PABP FP inh, eIF4H FP inh, SUMO HTRF inh)
Cc1ccc(S(=O)(=O)N2CN(Cc3ccco3)c3nc4ccccc4nc32)cc1	PABP FP inh 51, eIF4H FP inh inconclusive
CCOc1ccc(/C=C2\SC(=O)N(c3ccc(O)cc3)C2=O)cc1OC	none (no result: ALR inh, MLLE-PAM2 inh)
COC(=O)c1cccc(NC(=S)Nc2ccc(Cl)c(Cl)c2)c1	none
CCCCc1nc2n[nH]c(N)c2c2c1CSC(C)(C)C2	none (no result: ALR inh)
CCOCCCn1c(=N)c(C(N)=S)cc2c(=O)n3cccc(C)c3nc21	PABP FP inh 78, eIF4H FP inh 87
COc1ccc(C(=O)NCCCN(C)CCCNC(=O)c2ccc(OC)cc2)cc1	none
COc1ccccc1NC(=O)c1ccc2[nH]c(C)c(C)c2c1	ALR inh 86.8
CCSc1nnc(-c2ccccc2N=Cc2c(C)[nH]n(-c3ccccc3)c2=O)c(=O)[nH]1	ALR inh 95
Cc1ccccc1S(=O)(=O)Oc1cccc2c(O)cccc12	ALR inh 98.9
O=C(COC(=O)C1CC2C=CC1C2)NCc1ccc(F)cc1 (stereo unspecified)	none
COc1ccc(S(=O)(=O)N(C)CC(=O)N2CCN(c3ccccc3)CC2)cc1	none
CC(=O)Oc1cccc(N2C(=O)c3cccc4c([N+](=O)[O-])ccc(c34)C2=O)c1	none
Cc1c(NC(=O)c2cc(Br)ccc2Cl)cccc1-n1cnnn1	none (no result: PABP FP inh, eIF4H FP inh, SUMO HTRF inh)
COc1ccc(CNC(=O)COC(=O)c2cc(-c3ccco3)nc3ccccc23)cc1	eIF4H FP inh 90, SUMO HTRF inh 57 (no result: ALR inh, Efflux pump mplx, MLLE-PAM2 inh)
COc1cc(/C=N/N=C(\N)c2nonc2N)ccc1O	ALR inh 99.1
O=C(Oc1cc2oc(=O)cc(-c3ccccc3)c2cc1Cl)C1CCCCC1	ALR inh 98
CC(C)C1C(=O)N(Cc2cn(CC3CCCCC3)nn2)CCS(=O)(=O)N1Cc1ccc(-c2ccccc2)cc1 (stereo unspecified)	none (no result: PABP FP inh, ALR inh, Efflux pump mplx, eIF4H FP inh, SUMO HTRF inh)
COc1ccc(CNC(=O)CN(Cc2ccc(Cl)cc2)C(=O)c2csnn2)cc1	MLLE-PAM2 inh 36
Cc1ccc(C(=O)OCC(=O)NCc2ccc3c(c2)OCO3)o1	none (no result: PABP FP inh, eIF4H FP inh, SUMO HTRF inh)
Cc1cccn2c(=O)c3cc(C(N)=S)c(=N)n(CCCOC(C)C)c3nc12	none
C=C(C)Cn1c2ccc(NC(=O)CCOCC)cc2c(=O)n1C	none (no result: PABP FP inh, ALR inh, Efflux pump mplx, eIF4H FP inh, SUMO HTRF inh)
CCN(CC)CCNC(=O)CCc1c(C)nc2c(c(C)nn2-c2ccc(C)c(C)c2)c1C	none
CC1=NN(c2ccc(S(=O)(=O)O)cc2C)C(=O)C1	SUMO HTRF inh 84 (no result: ALR inh)
COc1cc(/C=N/NC(=O)CNC(=O)c2ccc3c(c2)OCCO3)ccc1O	ALR inh 98
C[C@H]1CN([C@@H](C)CO)C(=O)Cc2cc(NS(=O)(=O)c3cn(C)cn3)ccc2O[C@@H]1CN(C)C(=O)Nc1ccc(F)cc1	none (no result: PABP FP inh, eIF4H FP inh, SUMO HTRF inh)
O=C(N/N=C/c1ccc(OCc2ccccc2)cc1)c1ccncc1	none (no result: ALR inh)
O=C(Nc1ccc2c(c1)CCC2)c1ccccc1	ALR inh 93
Nc1nc(SCC(=O)OCc2ccccc2)[nH]c(=O)c1NC(=O)c1ccco1	ALR inh 99.7
C[C@]12C=CC(=O)C=C1CC[C@@H]1[C@@H]2[C@@H](O)C[C@@]2(C)[C@H]1CC[C@]2(O)C(=O)CO	none
COc1ccc(S(=O)(=O)n2nc(-c3ccc(Cl)cc3)cc2N)cc1	none
O=C(NCc1ccccc1)/C(=C\c1ccc(O)cc1)NC(=O)c1ccco1	ALR inh 97
Nc1cc(SCc2ccc(Cl)cc2Cl)ncn1	none (no result: PABP FP inh, ALR inh, Efflux pump mplx, eIF4H FP inh, SUMO HTRF inh)
O=C(Nc1cccc(S(=O)(=O)NC2=NCCC2)c1)c1cc(-c2ccco2)nc2ccccc12	PABP FP inh 68, eIF4H FP inh 90, SUMO HTRF inh 86
CC(C)c1cc(C(C)C)c(S(=O)(=O)N2c3ccccc3[C@@]3(Br)C[C@H]4C(=O)N[C@@H](Cc5ccccc5)C(=O)N4[C@@H]23)c(C(C)C)c1	none (no result: PABP FP inh, eIF4H FP inh, MLLE-PAM2 inh, SUMO HTRF inh)
Cc1ccc(C(C#N)=Cc2ccc3c(c2)OCO3)cc1	none (no result: PABP FP inh, ALR inh, Efflux pump mplx, eIF4H FP inh, SUMO HTRF inh)
Cc1ccc(N/N=C(\C#N)C(=N)N2CCOCC2)cc1	ALR inh 97.7
CCOc1ccc(C(=O)Nc2ccc3[nH]ncc3c2)cc1	none
Cc1ccc(S(=O)(=O)N2CCC(C(N)=O)CC2)c(C)c1C	none
CC(C)[C@H](NC(=O)c1c(F)cccc1F)C(=O)OCC(=O)NNC(=O)c1ccccc1	none (no result: PABP FP inh, ALR inh, Efflux pump mplx, eIF4H FP inh, SUMO HTRF inh)
O=C1Nc2ccccc2N(O)N1c1cc(-c2cccc(Cl)c2)no1	ALR inh 79
C[C@@H]1CN([C@@H](C)CO)C(=O)CCCn2cc(nn2)CO[C@H]1CN(C)S(=O)(=O)c1ccccc1F	none (no result: PABP FP inh, ALR inh, Efflux pump mplx, eIF4H FP inh, SUMO HTRF inh)
